Experimental data reported in ChEMBL document CHEMBL3988442, “University of Dundee, Small-Polar-MMV Screening Library” (2021).
For part of these data: Potency and affinity values are given separately.

Experiments:
Parameters in all cases: scale not given: direction of the effect not stated beside the values
[1] = target: Protein translocase subunit SecA (Escherichia coli (strain K12)) (UniProt P10408); assay: Assay to Identify E. coli SecA ATPase Inhibitors; type: functional; settings: 30 µM
[2] = target: T1, Ubiquitin-activating enzyme e1, putative (Leishmania donovani (strain BPK282A1)) (UniProt E9BSI1); assay: Leishmania donovani Ubiquitin Activating Enzyme (LdE1); type: functional; settings: 30 µM
T1 sequence (whole entry): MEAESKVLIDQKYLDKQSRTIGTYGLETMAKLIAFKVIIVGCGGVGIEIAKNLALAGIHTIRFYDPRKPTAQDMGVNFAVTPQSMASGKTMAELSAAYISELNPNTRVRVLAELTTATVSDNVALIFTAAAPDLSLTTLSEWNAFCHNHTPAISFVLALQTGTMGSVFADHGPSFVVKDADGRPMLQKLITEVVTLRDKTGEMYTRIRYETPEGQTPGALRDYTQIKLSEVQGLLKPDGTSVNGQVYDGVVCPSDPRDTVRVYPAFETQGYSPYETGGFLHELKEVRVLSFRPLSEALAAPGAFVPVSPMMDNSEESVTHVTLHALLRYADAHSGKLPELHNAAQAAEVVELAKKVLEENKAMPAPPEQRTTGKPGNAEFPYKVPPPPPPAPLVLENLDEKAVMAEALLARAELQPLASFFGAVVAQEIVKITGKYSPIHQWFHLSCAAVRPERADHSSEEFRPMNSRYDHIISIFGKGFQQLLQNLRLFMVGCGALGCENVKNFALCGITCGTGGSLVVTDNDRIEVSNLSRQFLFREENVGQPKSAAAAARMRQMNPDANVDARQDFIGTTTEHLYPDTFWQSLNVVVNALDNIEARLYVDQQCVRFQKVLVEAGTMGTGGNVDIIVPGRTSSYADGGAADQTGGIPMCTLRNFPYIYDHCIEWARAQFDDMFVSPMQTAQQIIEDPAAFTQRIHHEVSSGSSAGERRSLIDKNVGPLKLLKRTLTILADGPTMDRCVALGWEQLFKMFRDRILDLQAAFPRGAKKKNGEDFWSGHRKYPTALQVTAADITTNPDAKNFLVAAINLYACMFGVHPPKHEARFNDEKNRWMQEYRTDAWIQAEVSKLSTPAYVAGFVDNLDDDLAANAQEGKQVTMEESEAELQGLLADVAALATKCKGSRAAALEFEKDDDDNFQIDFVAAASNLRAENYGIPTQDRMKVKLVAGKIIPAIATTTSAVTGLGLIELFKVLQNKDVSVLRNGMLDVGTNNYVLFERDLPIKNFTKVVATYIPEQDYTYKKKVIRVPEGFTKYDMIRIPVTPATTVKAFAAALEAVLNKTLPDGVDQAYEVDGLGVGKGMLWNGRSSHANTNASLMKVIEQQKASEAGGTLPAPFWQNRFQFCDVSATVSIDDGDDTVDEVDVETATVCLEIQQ

[3] = target: Sialic acid-binding Ig-like lectin 9 (Homo sapiens) (UniProt Q9Y336); assay: Hs-Siglec9 ALPHAscreen SOP 20170721; settings: 10 µM
Sialic acid-binding Ig-like lectin 9 (Homo sapiens), sequence (Q9Y336 whole entry): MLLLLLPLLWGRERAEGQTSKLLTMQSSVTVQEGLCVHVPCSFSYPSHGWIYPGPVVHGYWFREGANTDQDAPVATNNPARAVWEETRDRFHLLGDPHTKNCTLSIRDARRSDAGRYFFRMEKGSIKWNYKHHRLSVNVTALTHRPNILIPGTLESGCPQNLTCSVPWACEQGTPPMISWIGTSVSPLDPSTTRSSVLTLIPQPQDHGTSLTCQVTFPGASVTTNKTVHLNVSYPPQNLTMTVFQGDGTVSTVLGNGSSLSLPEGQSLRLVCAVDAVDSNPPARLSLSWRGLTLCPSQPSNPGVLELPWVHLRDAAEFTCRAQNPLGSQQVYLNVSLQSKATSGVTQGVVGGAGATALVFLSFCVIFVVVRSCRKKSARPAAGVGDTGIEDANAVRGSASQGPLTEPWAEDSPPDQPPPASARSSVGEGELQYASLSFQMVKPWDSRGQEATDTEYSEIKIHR

Trypanosoma cruzi = assay: Trypanosoma cruzi phosphomannomutase and mannose-1-phosphate guanylyltransferase assay; type: functional; settings: 10 µM
[4] = target: T2, Arginase-2, mitochondrial (Homo sapiens) (UniProt P78540); assay: in vitro enzyme assay to detect the production of urea directly proportional to the activity of Arginase II; type: functional; settings: 33.3 µM; further: in the data most compounds retested in dose-response had high values
T2 sequence (whole entry): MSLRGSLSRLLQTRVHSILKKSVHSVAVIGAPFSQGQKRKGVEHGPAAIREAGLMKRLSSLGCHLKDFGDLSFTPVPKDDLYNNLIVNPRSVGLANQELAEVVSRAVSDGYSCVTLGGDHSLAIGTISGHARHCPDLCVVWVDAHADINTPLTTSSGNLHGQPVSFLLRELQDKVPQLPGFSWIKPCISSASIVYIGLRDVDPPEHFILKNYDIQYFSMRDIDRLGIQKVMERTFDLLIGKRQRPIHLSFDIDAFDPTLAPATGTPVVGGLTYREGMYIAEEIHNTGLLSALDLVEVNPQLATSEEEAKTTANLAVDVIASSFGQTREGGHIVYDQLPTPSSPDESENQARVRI

[5] = target: T3, Proteasome subunit beta (Trypanosoma cruzi) (UniProt O96673); assay: Trypanosoma cruzi proteasome chymotrypsin-like activity (TcProtChymo) assay.; further: in the data most compounds retested in dose-response had high values; type: functional; settings: 9.37 µM
T3 sequence (whole entry): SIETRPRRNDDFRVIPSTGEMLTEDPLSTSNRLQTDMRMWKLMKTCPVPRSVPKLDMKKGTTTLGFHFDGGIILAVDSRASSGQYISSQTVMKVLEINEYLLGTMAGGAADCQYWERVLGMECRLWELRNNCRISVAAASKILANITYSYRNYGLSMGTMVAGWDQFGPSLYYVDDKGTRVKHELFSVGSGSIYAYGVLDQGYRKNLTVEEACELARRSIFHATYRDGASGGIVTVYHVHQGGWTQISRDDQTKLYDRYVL

Homo sapiens = species: Homo sapiens; assay: To identify inhibition of the IFN signalling (Jak-Stat) pathway via expression of an eGFP reporter gene under the control of an IFN-stimulated response element (ISRE) containing MxA promoter.; type: functional; settings: 30 µM
[6] = target: T4, Tyrosyl-tRNA synthetase, putative (Trypanosoma cruzi (strain CL Brener)) (UniProt Q4DSP6); assay: Trypanosoma cruzi tyrosyl tRNA synthetase (TcYRS) _High Tyrosine SOP; type: functional; settings: 30 µM; further: in the data most compounds retested in dose-response had high values
T4 sequence (whole entry): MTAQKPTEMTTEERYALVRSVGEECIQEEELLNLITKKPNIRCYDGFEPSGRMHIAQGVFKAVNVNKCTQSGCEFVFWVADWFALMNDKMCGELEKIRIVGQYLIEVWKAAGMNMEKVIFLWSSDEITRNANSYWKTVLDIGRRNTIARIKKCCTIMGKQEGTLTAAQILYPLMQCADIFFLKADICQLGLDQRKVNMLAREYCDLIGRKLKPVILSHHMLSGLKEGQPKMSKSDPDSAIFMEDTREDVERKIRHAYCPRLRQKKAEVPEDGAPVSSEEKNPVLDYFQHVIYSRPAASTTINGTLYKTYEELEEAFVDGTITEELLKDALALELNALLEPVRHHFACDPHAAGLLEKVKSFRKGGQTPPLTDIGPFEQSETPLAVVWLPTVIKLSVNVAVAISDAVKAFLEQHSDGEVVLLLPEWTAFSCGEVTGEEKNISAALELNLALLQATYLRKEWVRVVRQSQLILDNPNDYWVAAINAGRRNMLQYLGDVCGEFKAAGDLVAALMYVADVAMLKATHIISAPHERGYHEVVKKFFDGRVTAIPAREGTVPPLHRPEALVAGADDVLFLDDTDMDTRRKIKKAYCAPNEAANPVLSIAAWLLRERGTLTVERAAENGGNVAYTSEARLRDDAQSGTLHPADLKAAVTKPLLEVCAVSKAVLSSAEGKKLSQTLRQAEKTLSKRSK

[7] = target: T4, Tyrosyl-tRNA synthetase, putative (Trypanosoma cruzi (strain CL Brener)); assay: Trypanosoma cruzi tyrosyl tRNA synthetase (TcYRS) SOP; type: functional; settings: 30 µM
[8] = target: Chromo domain-containing protein 1 (Saccharomyces cerevisiae (strain ATCC 204508 / S288c) (Baker's yeast)) (UniProt P32657); assay: ScCHD-1 Enzyme Inhibition Assay; type: functional; settings: 30 µM; further: in the data most compounds retested in dose-response had high values
Chromo domain-containing protein 1 (Saccharomyces cerevisiae (strain ATCC 204508 / S288c) (Baker's yeast)), sequence (P32657 whole entry, the tested form may be a part): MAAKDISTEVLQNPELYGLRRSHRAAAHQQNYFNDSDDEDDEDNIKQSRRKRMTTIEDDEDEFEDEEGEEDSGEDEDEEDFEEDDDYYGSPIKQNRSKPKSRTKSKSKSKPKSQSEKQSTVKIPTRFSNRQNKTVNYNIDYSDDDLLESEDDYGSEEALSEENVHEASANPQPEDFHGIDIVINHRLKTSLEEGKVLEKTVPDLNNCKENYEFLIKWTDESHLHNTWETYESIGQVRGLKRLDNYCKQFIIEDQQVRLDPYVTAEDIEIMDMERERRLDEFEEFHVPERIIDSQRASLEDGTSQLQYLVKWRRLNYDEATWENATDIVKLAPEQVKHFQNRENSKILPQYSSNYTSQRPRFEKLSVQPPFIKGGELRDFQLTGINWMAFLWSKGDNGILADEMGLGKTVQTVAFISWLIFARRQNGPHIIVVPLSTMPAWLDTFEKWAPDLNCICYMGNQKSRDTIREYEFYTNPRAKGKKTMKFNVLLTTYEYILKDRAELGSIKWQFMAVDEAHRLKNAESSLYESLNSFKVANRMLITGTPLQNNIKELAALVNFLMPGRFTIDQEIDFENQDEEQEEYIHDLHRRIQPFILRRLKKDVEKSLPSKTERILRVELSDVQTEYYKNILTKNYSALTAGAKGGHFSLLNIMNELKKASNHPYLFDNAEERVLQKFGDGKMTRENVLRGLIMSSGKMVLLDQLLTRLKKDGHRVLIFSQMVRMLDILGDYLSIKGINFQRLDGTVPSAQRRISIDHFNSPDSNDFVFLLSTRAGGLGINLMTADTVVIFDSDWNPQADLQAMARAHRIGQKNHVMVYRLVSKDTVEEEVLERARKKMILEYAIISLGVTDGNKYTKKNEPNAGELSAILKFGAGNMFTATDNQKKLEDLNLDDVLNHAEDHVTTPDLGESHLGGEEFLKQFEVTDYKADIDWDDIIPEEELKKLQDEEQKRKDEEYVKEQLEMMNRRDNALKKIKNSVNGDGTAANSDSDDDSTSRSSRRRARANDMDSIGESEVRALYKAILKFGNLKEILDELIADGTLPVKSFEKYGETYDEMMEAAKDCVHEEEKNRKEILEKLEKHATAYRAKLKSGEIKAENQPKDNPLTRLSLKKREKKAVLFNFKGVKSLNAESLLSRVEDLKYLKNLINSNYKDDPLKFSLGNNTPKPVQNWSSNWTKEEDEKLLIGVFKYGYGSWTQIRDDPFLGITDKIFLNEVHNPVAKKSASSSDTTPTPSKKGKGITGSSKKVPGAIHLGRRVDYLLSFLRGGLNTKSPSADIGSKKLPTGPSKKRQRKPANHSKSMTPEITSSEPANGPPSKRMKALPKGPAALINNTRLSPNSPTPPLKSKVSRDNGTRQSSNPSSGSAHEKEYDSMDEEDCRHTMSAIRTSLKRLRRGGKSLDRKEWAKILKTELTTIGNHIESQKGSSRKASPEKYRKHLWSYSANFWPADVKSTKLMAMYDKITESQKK

Protein translocase subunit SecA (Escherichia coli (strain K12)), sequence (P10408 whole entry): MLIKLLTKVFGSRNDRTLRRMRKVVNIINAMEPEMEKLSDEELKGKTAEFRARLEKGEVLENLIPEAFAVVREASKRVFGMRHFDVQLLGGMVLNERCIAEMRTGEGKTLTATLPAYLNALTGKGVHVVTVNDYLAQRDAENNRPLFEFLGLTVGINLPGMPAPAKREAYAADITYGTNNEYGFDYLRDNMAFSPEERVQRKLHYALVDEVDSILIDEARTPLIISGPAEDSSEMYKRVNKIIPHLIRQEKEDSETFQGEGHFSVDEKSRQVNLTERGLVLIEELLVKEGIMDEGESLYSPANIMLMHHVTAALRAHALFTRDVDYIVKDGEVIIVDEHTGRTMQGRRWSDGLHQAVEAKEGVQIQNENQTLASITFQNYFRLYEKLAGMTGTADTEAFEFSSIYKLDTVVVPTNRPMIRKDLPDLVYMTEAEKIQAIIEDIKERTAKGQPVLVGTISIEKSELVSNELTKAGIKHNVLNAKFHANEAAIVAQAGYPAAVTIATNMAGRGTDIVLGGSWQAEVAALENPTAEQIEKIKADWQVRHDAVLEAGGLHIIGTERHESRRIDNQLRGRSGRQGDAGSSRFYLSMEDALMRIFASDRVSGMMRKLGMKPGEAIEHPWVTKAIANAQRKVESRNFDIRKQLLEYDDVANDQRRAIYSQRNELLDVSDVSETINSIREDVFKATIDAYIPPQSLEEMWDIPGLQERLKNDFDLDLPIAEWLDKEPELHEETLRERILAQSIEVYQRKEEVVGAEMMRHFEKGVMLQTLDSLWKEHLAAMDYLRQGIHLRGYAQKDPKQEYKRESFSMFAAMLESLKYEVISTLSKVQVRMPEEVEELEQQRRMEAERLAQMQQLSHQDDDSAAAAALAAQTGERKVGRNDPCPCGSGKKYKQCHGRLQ

Row | Structure (SMILES) | Percent Effect [1] [%] | Percent Effect [2] [%] | Percent Effect [3] [%] | Percent Effect (Trypanosoma cruzi) [%] | Percent Effect [4] [%] | Percent Effect [5] [%] | Percent Effect (Homo sapiens) [%] | Percent Effect [6] [%] | Percent Effect [7] [%] | Percent Effect [8] [%]
1 | Cc1ccc([C@@H]2CN(C(=O)c3ccc[nH]3)C[C@H]2NC(=O)C2CC2)cc1 | -2.9 | 5.41 | 1.4 | -4.56 | -3.85 | 17.3 | 30.6 | 2.66 | 7.32 | -6.72
2 | CCOCC1CN(Cc2ccc(OC)cc2)Cc2nn(C)cc21 (stereo not given) | -9.46 | 3.9 | 2.27 | -1.46 | 0.405 | 9.62 | 15.7 | 2.63 | 2.56 | 0.496
3 | Cc1cc(C)n(C2CCCN(C(=O)COCC(F)(F)F)C2)n1 (stereo not given) | -4.46 | 2.56 | 11.4 | 0.657 | 6.15 | -7.59 | -11.3 | 1.44 | -1.21 | -0.331
4 | O=C(NCc1cc[nH]n1)NCC(O)COc1cccc(F)c1 (stereo not given) | -1.6 | 10.7 | -6.96 | -7.03 | -7.98 | 8.74 | 12.9 | -2.63 | 0 | -6.87
5 | Cc1nc(CN2CCN(Cc3nccn3C)CC2)no1 | -4.99 | 8 | -1.66 | 3.21 | -1.77 | 4.16 | 11.1 | 5.79 | 15.4 | -11.3
6 | O=C(NCC1CC1)C1CCC2(CCN(C(=O)c3ccccn3)CC2)O1 (stereo not given) | -3.07 | 1.3 | -0.0517 | -2.44 | 2.74 | -2.66 | 9.93 | -4.83 | -10 | -4.71
7 | O=C1CC2(CCN(Cc3ccoc3)C2)CN1c1ccc2c(c1)OCO2 (stereo not given) | -7.31 | 1.3 | -0.448 | 1.85 | 0.81 | 4.68 | 4.43 | 7.89 | 10.3 | -0.51
8 | Cc1cc(NC(=O)NCC(C)N2CCc3ccccc32)no1 (stereo not given) | -4.79 | 26 | 2.28 | -3.54 | 1.02 | 5.96 | -2.59 | 12.8 | 21.2 | -6.91
9 | COC(=O)CC(c1cnn(C)c1)c1oc(C)cc(=O)c1O (stereo not given) | -7.67 | 0 | 0.282 | -5.33 | -3.85 | 6.85 | 8.46 | 0.532 | 0 | -1.21
10 | O=S(=O)(C1CC1)N1CCC2(CC1)CC(Oc1cccnc1)CO2 (stereo not given) | -7.74 | 9.09 | 4.03 | 2.43 | -3.24 | -1.15 | -0.725 | 3.68 | 0 | -0.139
11 | CNC(=O)CN(C)c1nc(-c2ccncc2)nc2c1CCN(C(C)=O)C2 | -7.13 | 0 | 0.927 | -1.07 | 2.45 | 9.59 | -4.34 | 1.6 | 7.32 | -3.67
12 | O=C(NCCC1=CCCCC1)C1CCN(c2ccc3nncn3n2)CC1 | -2.89 | 10.8 | -2.17 | -0.485 | -2.45 | 11.1 | 28.5 | 4.79 | 14.6 | 2.87
13 | Cn1cccc1C(=O)N1CCCC2(CCCN2Cc2cccnc2)C1 (stereo not given) | -10.1 | -1.3 | -0.843 | -1.85 | -6.88 | 7.33 | 9.38 | -2.63 | 2.56 | -0.361
14 | Clc1ccc(OCCCN2CCN(c3cnccn3)CC2)cc1 | -2.88 | -7.79 | 9.41 | -0.933 | -2.66 | -2.63 | 3.86 | 11.8 | 23.5 | -3.92
15 | CC(C)CCCNC(=O)Nc1ccc(F)c(C(N)=O)c1 | -0.324 | 23.4 | 0.112 | 2.61 | -6.76 | 12.3 | 14.9 | 6.86 | 30.6 | -10.9
16 | O=C(NCCOc1ccc2c(c1)OCO2)N1CCC1 | -4.13 | 20.8 | 6.65 | -3.36 | 5.94 | 19.1 | -11.1 | 4.9 | 16.5 | -4.94
17 | NC(=O)c1cc(C2CCCN(CCCOc3ccccc3)C2)n[nH]1 (stereo not given) | 1.07 | -15.4 | 18.7 | -0.282 | 6.15 | 1.79 | 0.734 | 1.44 | -1.21 | -4.36
18 | CCN1CCC2(CCC(=O)N2Cc2cccc(C)n2)CC1 | -2.48 | 9.09 | -0.0986 | -0.188 | 0.457 | 2.49 | -13.7 | 7.73 | 15 | -11.3
19 | CS(=O)(=O)NCc1cc2n(n1)CCCN(Cc1nc3ccccc3[nH]1)C2 | -9.74 | 2.7 | 1.38 | -1.46 | 3.85 | 6.16 | -1.07 | 6.92 | 9.76 | 3.52
20 | CCCS(=O)(=O)N1CCN(c2ccnc(N3CCCC3)n2)CC1 | -0.256 | 0 | 12.4 | 6.89 | 8.04 | 6.85 | -21.8 | 2.66 | 4.88 | -3
21 | COC[C@@H]1CC[C@H]2[C@H](CCN2S(=O)(=O)c2ccc(OC)cc2)O1 | -2.3 | -1.3 | 2.46 | -0.876 | -1.62 | 6.09 | -19.4 | -1.58 | 5.13 | 1.57
22 | O=C(CCN1CCCN(c2nccs2)CC1)NCC1CCCCC1 | -2.39 | 5.33 | 1.99 | -3.61 | 0 | 9.41 | 3.1 | 6.84 | 7.69 | -5.72
23 | COC(=O)C1CCN(C(=O)c2ccc(NS(C)(=O)=O)c(C)c2)CC1 | -3.21 | -5.41 | -1.94 | -2.04 | -0.35 | 10.3 | -0.596 | 3.72 | 0 | 0.629
24 | Nc1cc(CCC2CN(Cc3ccc(C(=O)O)cc3)CCO2)ccn1 (stereo not given) | -3.81 | 9.33 | -7.05 | -5.72 | -1.77 | 13 | 12.6 | -1.06 | 2.5 | -22
